This note sets out measurements from article PMC5540273 (PLoS ONE, 2017).

Some test systems named below: TSSK1B; TSSK3; TTK; TXK; TYRO3; ULK1; ULK2; ULK3; VRK2; WEE1; WEE2; WNK1; WNK2; WNK3; WNK4.
What all share (settings): concentration: 1 μM, replicates: in singlicate; n = 1
For assay [1], the system named is TYK2(JH1domain-catalytic).
The subject of assay [2] is TYK2(JH2domain-pseudokinase).
Another assay concerns T1, VEGFR2.
T1 construct: gene KDR

In the next assay the test system is T2, VPS34.
T2 construct: gene PIK3C3

A further assay deals with T3, YANK1.
T3 construct: gene STK32A
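Also: KINOMEscan kinase panel screen.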

As for `COc1ccc(CSc2nnc(-c3ccc4ncsc4c3)o2)cc1C(F)(F)F`, the “%Inh” value with TSSK1B worked out at 0%; in the assay with TSSK3, 0%; with TTK, 13%; in the assay with TXK it was 0%; in assay [1], 0%; in assay [2], 0%. The “%Inh” value in the assay with TYRO3, in the assay with ULK1, in the assay with ULK2, with ULK3, in the assay with VEGFR2 and in the assay with VPS34 was 0% in each case. Besides, the “%Inh” value in the assay on VRK2 is 0%; in the assay on WEE1, 0%; in the assay on WEE2, 0%; in the assay on WNK1 it was 0%; in the assay on WNK2 it was 8%; in the assay on WNK3, 0%. Moreover, the “%Inh” value with WNK4 and with YANK1 was 0% throughout.

As for `COc1cccc(NC(=O)Nc2ccc(C)c(-c3ccc(C(=O)Nc4ccncc4)cc3)c2)c1` [GSK1398474], the “%Inh” value was 0% in the assay on TSSK1B; 6% in the assay on TSSK3; 13% in the assay on TTK; 0% with TXK; 0% in assay [1]; 0% in assay [2]. Also, the “%Inh” value in the assay on TYRO3 is on record as 0%; in the assay with ULK1, 6%; in the assay with ULK2, 0%; in the assay with ULK3 it was 0%; in the assay with VEGFR2 it was 6%; in the assay with VPS34, 0%. Moreover, the “%Inh” value is 0% in the assay with VRK2; 11% with WEE1; 4% in the assay on WEE2; 0% in the assay with WNK1; 0% in the assay on WNK2; 28% in the assay with WNK3. Further, the results for the “%Inh” value in the assay with WNK4 and with YANK1 were 0% and 18%, respectively.

With `CNc1nc(-c2ccc3c(N)n[nH]c3c2)cc(N2C[C@@H](C(=O)Nc3ccccc3)CC[C@H]2C)n1` [GSK2298859], the “%Inh” value in the assay on TSSK1B stood at 0%; with TSSK3, 6%; with TTK, 21%; in the assay with TXK, 10%; in assay [1], 22%; in assay [2], 13%. Further, the “%Inh” value in the assay on TYRO3 is 0%; in the assay on ULK1, 0%; in the assay with ULK2 it was 0%; in the assay with ULK3, 0%; in the assay on VEGFR2, 0%; with VPS34 it was 7%. The “%Inh” value is 0% in the assay on VRK2; 9% in the assay on WEE1; 0% in the assay with WEE2; 0% with WNK1; 0% in the assay with WNK2; 33% with WNK3. Also, the results for the “%Inh” value in the assay with WNK4 and in the assay with YANK1 were 29% and 46%, respectively.

As for `CS(=O)(=O)CCNCc1nc(-c2ccc3ncnc(Nc4ccc5c(cnn5Cc5ccccc5)c4)c3c2)cs1.Cl.Cl` [GW569716], the “%Inh” value in the assay on TSSK1B was 0%; in the assay on TSSK3, 1%; in the assay with TTK it was 3%; with TXK it was 3%; in [1] it was 22%; in assay [2], 57%. The “%Inh” value in the assay with TYRO3, with ULK1, with ULK2, in the assay on ULK3, with VEGFR2 and in the assay on VPS34 was 0% in each case. Further, the “%Inh” value in the assay with VRK2 amounted to 16%; with WEE1 it was 0%; in the assay on WEE2, 5%; with WNK1, 5%; in the assay on WNK2 it was 3%; with WNK3 it was 0%. Also, the “%Inh” value with WNK4 amounted to 62%; in the assay on YANK1, 3%.

As to `Cn1cnc2c(N)ncnc21` [SKF-97623], the “%Inh” value (in the assay with TSSK1B; in the assay with TSSK3; with TTK; with TXK; in assay [1]; in assay [2]) was 0% in each case. Further, the “%Inh” value with TYRO3 was determined as 0%; in the assay on ULK1, 0%; in the assay with ULK2, 0%; in the assay on ULK3, 0%; in the assay on VEGFR2, 100%; with VPS34, 0%. In addition, the “%Inh” value in the assay with VRK2 came out at 96.8%; in the assay on WEE1, 0%; in the assay on WEE2, 29%; in the assay with WNK1, 0%; in the assay on WNK2, 8%; with WNK3, 0%. Besides, the “%Inh” value with WNK4 and in the assay with YANK1 was 0% throughout.

With `Fc1ccc(-c2nc3n(c2-c2ccncc2)CCS3)cc1` [GI98581], the “%Inh” value in the assay with TSSK1B was found to be 0%; with TSSK3, 22%; in the assay on TTK it was 0%; in the assay with TXK, 0%; in [1], 8%; in [2], 11%. Besides, the “%Inh” value in the assay on TYRO3 amounted to 0%; in the assay with ULK1, 2%; in the assay on ULK2, 0%; in the assay on ULK3, 0%; in the assay on VEGFR2, 0%; in the assay with VPS34 it was 21%. The “%Inh” value with VRK2 was 0%; in the assay with WEE1, 3%; in the assay with WEE2, 7%; in the assay on WNK1, 0%; in the assay on WNK2, 7%; with WNK3, 13%. Moreover, the “%Inh” value with WNK4 is 2%; in the assay on YANK1 it was 13%.

In the case of `O=c1cc(N2CCOCC2)nc2n(Cc3cccc(Cl)c3Cl)c3ccccc3n12` [GSK2299009], the “%Inh” value turned out to be 10% with TSSK1B; 20% with TSSK3; 8% with TTK; 0% with TXK; 0% in assay [1]; 0% in [2]. Besides, the “%Inh” value with TYRO3 was determined as 0%; in the assay with ULK1, 18%; with ULK2, 0%; in the assay with ULK3, 2%; in the assay on VEGFR2, 7%; in the assay on VPS34, 96.7%. In addition, the “%Inh” value in the assay on VRK2 came out at 0%; with WEE1, 28%; in the assay with WEE2, 17%; in the assay with WNK1, 6%; in the assay on WNK2, 42%; with WNK3 it was 5%. For the same compound, the “%Inh” value stood at 0% in the assay on WNK4 and 22% with YANK1.

`Cc1ccccc1Cn1ccn2c(=O)cc(N3CCOCC3)nc12` [GSK2269905]: the “%Inh” value in the assay on TSSK1B was 10%; in the assay on TSSK3, 0%; in the assay on TTK, 5%; in the assay with TXK, 7%; in assay [1] it was 0%; in assay [2], 0%. Further, the “%Inh” value is 0% with TYRO3; 16% in the assay with ULK1; 0% in the assay on ULK2; 9% with ULK3; 0% with VEGFR2; 88% in the assay with VPS34. Moreover, the “%Inh” value was determined as 0% in the assay on VRK2; 0% with WEE1; 0% with WEE2; 10% in the assay with WNK1; 0% in the assay with WNK2; 8% in the assay on WNK3. The entries for the “%Inh” value in the assay with WNK4 and in the assay on YANK1 were 0% and 8%, respectively.

As to `CCCCc1nn2ncccc2c1-c1ccnc(NC2CC2)n1` [GW684374], the “%Inh” value with TSSK1B is 0%; with TSSK3, 9%; with TTK, 0%; in the assay with TXK it was 0%; in assay [1], 6%; in assay [2], 32%. Moreover, the “%Inh” value in the assay with TYRO3, in the assay on ULK1, with ULK2, with ULK3, in the assay with VEGFR2 and in the assay with VPS34 was 0% throughout. Further, the “%Inh” value with VRK2 amounted to 4%; in the assay with WEE1, 34%; with WEE2, 0%; in the assay with WNK1 it was 3%; with WNK2 it was 15%; in the assay with WNK3, 26%. The “%Inh” value was 14% in the assay with WNK4 and 6% in the assay on YANK1.

Consider `CC(C)c1cc(-c2ccc3c(N)n[nH]c3c2)nc(N)n1` [GSK2250882], for which the “%Inh” value with TSSK1B is on record as 6%; in the assay with TSSK3 it was 20%; in the assay on TTK, 10%; in the assay on TXK it was 0%; in assay [1], 20%; in [2], 2%. In addition, the “%Inh” value with TYRO3 came out at 0%; in the assay on ULK1, 6%; in the assay with ULK2, 0%; in the assay with ULK3, 9%; in the assay with VEGFR2, 0%; with VPS34 it was 9%. Further, the “%Inh” value in the assay with VRK2 was 4%; with WEE1 it was 11%; in the assay with WEE2 it was 6%; in the assay on WNK1, 0%; in the assay on WNK2 it was 0%; in the assay with WNK3, 3%. In addition, the “%Inh” value in the assay with WNK4 was 0%; in the assay with YANK1, 20%.
